# Measurements: PubChem BioAssay
# Several values for one entry are separate records, joined by “and”; a condition that tells them apart may be missing. Identical values can stand only once. Records with an inconclusive call do not appear. Activity calls are given as the source filed them. Unless noted, cut-off not given; nearly all actives show AC50 up to about 26 µM.
# What was measured:
# [1] = viability loss in pontine glioma line – cell-based, SU-DIPG-XVII, MIPE5.0, CellTiter-Glo, qHTS, dose response (AID 1347060); settings: CellTiter-Glo ATP luminescence;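 on AC50: cells exposed to compound for 48 hours before viability readout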
# [2] = viability loss in pontine glioma line – cell-based, SU-DIPG-XIII, MIPE4.0, CellTiter-Glo, qHTS, dose response (AID 1347061; cut-off not given, nearly all actives have AC50 up to about 37 µM;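 further: cells exposed to compound for 48 hours before readout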); settings: CellTiter-Glo ATP luminescence
# [3] = viability loss in pontine glioma line – cell-based, JHH-DIPG-1, MIPE4.0, CellTiter-Glo, qHTS, dose response (AID 1347062; cut-off not given, nearly all actives have AC50 up to about 27 µM;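 on AC50: cells exposed to compound for two days before readout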); settings: JHH-DIPG-1 viability, CellTiter-Glo ATP luminescence
# [4] = viability loss in pontine glioma line – cell-based, SU-DIPG-IV, MIPE4.0, CellTiter-Glo, qHTS, dose response (AID 1347063; cut-off not given, nearly all actives have AC50 up to about 30 µM;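 further: compound exposure lasted 48 hours before the viability readout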); settings: CellTiter-Glo ATP luminescence
# [5] = viability loss in pontine glioma line – cell-based, SU-DIPG-XIII, MIPE5.0, CellTiter-Glo, qHTS, dose response (AID 1347064; cut-off not given, nearly all actives have AC50 up to about 23 µM;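 on AC50: cells exposed to compound for 48 hours before the viability read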); settings: CellTiter-Glo ATP luminescence
# [6] = viability loss in pontine glioma line – cell-based, SU-DIPG-XXV, MIPE5.0, CellTiter-Glo, qHTS, dose response (AID 1347065); settings: CellTiter-Glo ATP luminescence;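 further: cells exposed to compound for 48 hours before ATP readout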
# [7] = growth inhibition of DIPG cells – cell-based, MIPE4.0 library, CellTiter-Glo luminescence, qHTS (AID 1347066; cut-off not given, nearly all actives have AC50 up to about 30 µM;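 further: cells exposed to compound for 48 hours before readout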); settings: SU-DIPG-VI viability, CellTiter-Glo ATP luminescence
# [8] = JHH-DIPG-1 glioma cell viability, MIPE5.0 library, CellTiter-Glo luminescence, qHTS (AID 1347067); settings: JHH-DIPG-1 glioma viability, CellTiter-Glo ATP luminescence;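 further: cells exposed to compound for 48 hours before readout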
# [9] = growth inhibition of DIPG cells – cell-based, MIPE5.0 library, qHTS (AID 1347068; cut-off not given, nearly all actives have IC50 up to about 30 µM;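 on IC50: cells exposed to compound for 48 hours before viability readout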); settings: SU-DIPG-XXV viability
# [10] = compounds altering HSF1 focus formation in cells – imaging, Selleck Cancer Library (AID 1347162; in the data active means plate-normalised HSF1 focus index below about 0.46); settings: human cells, HSF1 nuclear foci imaging, at 10 µM; SSMD: measured here: HSF1 foci SSMD mean; cell count: measured here: cell number; plate-normalised HSF1 focus index: stronger effect = lower value
# [11] = viability loss with induced miR-34 in A549 – imaging, A549 dox-inducible miR-34, nuclei and caspase counts, primary screen (AID 1347080;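 active means compounds whose cell count with miR-34 switched on is under 0.7 times the count with it off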); settings: A549 miR-34 inducible, Hoechst nuclei count, 48 h
# [12] = MELAS cybrid and Rieske KO viability enhancers – cell-based, MELAS cybrids, Rieske KO mouse fibroblasts, CellTiter-Glo, primary screen (AID 1508586;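 active means mean z-score across replicates of 1.96 or higher in either the MELAS or the Rieske mutant cell line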;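 further: z relative to plate mean and SD of compound and empty wells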); settings: low glucose
# [13] = galactose survival enhancers in mitochondrial complex I cybrids – cell-based, galactose medium, ATP luminescence, primary screen (AID 1645843;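 active means z-score of at least 1.8 in each of two replicates, scored against plate mean and spread of sample wells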;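 further: positive z means more ATP and so rescue of galactose-driven cybrid death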); settings: complex I mutant cybrid cells, 72 h, stronger effect = higher value
# [14] = stronger effect = lower value, cell number ratio, induced over uninduced
# [15] = measured here: relative caspase fold change +Dox/-Dox
# [16] = measured here: total cells with miR-34 induction, stronger effect = lower value
# [17] = measured here: total cells without miR-34 induction
# [18] = MELAS cybrid survival, CellTiter-Glo 48 h, stronger effect = higher value
# [19] = Rieske KO mouse fibroblast survival, CellTiter-Glo 72 h
structure (smiles),measurement,setting,value
CC1(C)OC2=C(C(=O)c3ccccc3C2=O)[C@H](NCc2ccccc2)[C@@H]1O,AC50,[1],6.61 µM (active)
same,AC50,[2],5.9 µM (active)
same,AC50,[3],2.35 µM (active)
same,AC50,[4],5.9 µM (active)
same,AC50,[5],2.95 µM (active)
same,AC50,[6],3.72 µM (active)
same,AC50,[7],2.64 µM (active)
same,AC50,[8],3.32 µM (active)
same,IC50,[9],8.33 µM (active)
same,SSMD,[10],0.824
same,cell count,[10],7240
same,plate-normalised HSF1 focus index,[10],1.05 (inactive)
CC(C)c1ccc(Cn2ccc3c4c(N)nc(NC5CC5)nc4ccc32)cc1,AC50,[1],2.63 µM (active)
same,AC50,[2],20.9 µM (active)
same,AC50,[3],4.69 µM (active)
same,AC50,[4],4.18 µM (active)
same,AC50,[5],6.61 µM (active)
same,AC50,[6],2.63 µM (active)
same,AC50,[7],18.7 µM (active)
same,AC50,[8],5.25 µM (active)
same,IC50,[9],3.72 µM (active)
same,SSMD,[10],-7.04
same,cell count,[10],3190
same,plate-normalised HSF1 focus index,[10],0.581 (inactive)
NC(=O)c1ccc(N(C(N)=O)c2c(F)cccc2F)nc1-c1ccc(F)cc1F,outcome,[1],inactive
same,outcome,[2],inactive
same,outcome,[3],inactive
same,outcome,[4],inactive
same,outcome,[5],inactive
same,outcome,[6],inactive
same,outcome,[7],inactive
same,outcome,[8],inactive
same,outcome,[9],inactive
same,fold change,[11]; [14],0.9 (inactive)
same,fold change,[11]; [15],0.736
same,cell count,[11]; [16],9290
same,cell count,[11]; [17],10300
same,z-score,[12]; [18],-0.391 (inactive)
same,z-score,[12]; [19],-0.467
Cc1cccc(-c2[nH]ncc2-c2ccc3ncccc3n2)n1,outcome,[1],inactive
same,outcome,[2],inactive
same,outcome,[3],inactive
same,outcome,[4],inactive
same,outcome,[5],inactive
same,outcome,[6],inactive
same,outcome,[7],inactive
same,outcome,[8],inactive
same,outcome,[9],inactive
same,fold change,[11]; [14],0.969 (inactive) and 0.891 (inactive)
same,fold change,[11]; [15],0.983 and 0.417
same,cell count,[11]; [16],9850 and 8880
same,cell count,[11]; [17],10200 and 9960
same,z-score,[12]; [18],-0.572 (inactive)
same,z-score,[12]; [19],0.111
same,z-score,[13],-0.39 (inactive)
Cc1cnc(Nc2ccc(N3CCN(C)CC3)cc2)nc1Nc1cccc(S(=O)(=O)NC(C)(C)C)c1,AC50,[1],2.95 µM (active)
same,AC50,[2],5.9 µM (active)
same,AC50,[3],5.9 µM (active)
same,AC50,[4],6.62 µM (active)
same,AC50,[5],2.95 µM (active)
same,AC50,[6],1.86 µM (active)
same,AC50,[7],14.8 µM (active)
same,AC50,[8],2.95 µM (active)
same,IC50,[9],4.68 µM (active)
same,fold change,[11]; [14],1.22 (inactive)
same,fold change,[11]; [15],0.413
same,cell count,[11]; [16],2300
same,cell count,[11]; [17],1880
same,z-score,[12]; [18],1.59 (inactive)
same,z-score,[12]; [19],-3.35
O=C(NCc1ccccc1)c1csc(Nc2ccncn2)n1,AC50,[1],18.6 µM (active)
same,AC50,[2],20.9 µM (active)
same,AC50,[3],4.18 µM (active)
same,AC50,[4],9.35 µM (active)
same,AC50,[5],14.8 µM (active)
same,AC50,[6],16.6 µM (active)
same,AC50,[7],16.6 µM (active)
same,AC50,[8],16.6 µM (active)
same,IC50,[9],23.5 µM (active)
same,fold change,[11]; [14],0.918 (inactive)
same,fold change,[11]; [15],0.977
same,cell count,[11]; [16],4990
same,cell count,[11]; [17],5440
same,z-score,[12]; [18],-0.235 (inactive)
same,z-score,[12]; [19],-0.0999
